# A selection: hits, their analogues and other compounds. The true share with any hit is near 6.7%.
# T cruzi growth-1 = T. cruzi intracellular proliferation inhibitors, primary screen, cell-based, beta-gal Tulahuen parasites, NIH3T3 host, luminescence | T. cruzi beta-gal in NIH3T3, GalScreen luminescence, 90 h | inhibition, % at 8.34 µM | actives 5.9% (n = 77,000);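 active = mean inhibition above about 93%, with at least 55% of replicates each passing it, limit read from the data, passing the limit was not always enough; inconclusive = only one of those two conditions holds; inactive = neither condition holds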
# Pf Dd2 growth = P. falciparum Dd2 growth inhibitors, primary screen, SYBR Green fluorescence, single dose replicates; 72 h; hits give low values; activity change, % at 10 µM; actives 2.3% (n = 94,000); AID 1159554, 2015; in the data active = activity change below about -80%; inconclusive = no clear call, values can overlap the other calls
# C diff growth = C. difficile growth inhibitors, primary screen, HTS; Clostridium difficile clinical isolate growth, OD600, 24 h; hits give low values; growth activity, negative = inhibition, % at 16 µg/mL (by protocol); actives 0.25% (n = 86,000); AID 1259249, 2017;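 active = mean growth activity at or below -80% and every replicate also at or below -80%; inconclusive = mean at or below -80% but some replicate above -80%; inactive = mean growth activity above -80%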;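 note: 0% = DMSO wells and -100% = levofloxacin 16 µg/mL wells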
# T cruzi growth-2 = T. cruzi intracellular proliferation inhibitors, confirmation, cell-based, NIH3T3 host, beta-gal parasite, luminescence, cherry-pick. shares compounds with T cruzi growth-1. T. cruzi beta-gal in NIH3T3, GalScreen luminescence, 90 h. inhibition, % at 8.35 µM. actives 72% (n = 5,600). AID 651739, 2012;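 active = mean replicate inhibition above about 95% and at least 55% of replicates individually reaching it, limit read from the data; inconclusive = only one of the two criteria is met; inactive = neither criterion is met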
# T cruzi growth-3 = inhibitors of intracellular T. cruzi replication, confirmation, NIH3T3 host cells, beta-gal parasites, cherry-pick, set 2; actives 21% (n = 5,600); shares compounds with T cruzi growth-1; inhibition, % at 2.09 µM; T. cruzi beta-gal in NIH3T3, GalScreen luminescence, 90 h;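 active = mean inhibition above about 95%, with at least 55% of replicates also reaching it, limit read from the data; inconclusive = meets just one of the two conditions; inactive = meets neither condition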;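 note: plate controls were neutral control median for no effect and positive control median for full effect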
# 3T3 cytotox = cytotoxicity in mouse NIH/3T3 fibroblasts, confirmation, cytotoxicity control for T. cruzi proliferation inhibitor project, cell-based, cherry-pick, single point; cytotoxicity (signal decrease), % at 8.35 µM; shares compounds with T cruzi growth-1; NIH/3T3 viability, CellTiter-Glo ATP luminescence, 90 h; actives 14% (n = 5,600);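 active = mean signal decrease across replicates above about 35% based on untreated-well scatter, with enough replicates individually passing, limit read from the data; inconclusive = no rule stated though some were filed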;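 note: 0% = median of neutral control wells and 100% = median of positive control wells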
# 3T3 cytotox 2 = NIH/3T3 fibroblast cytotoxicity, confirmation, cytotoxicity control, cell-based, cherry-pick, single point, set 2; inhibition, % at 24.9 µM; shares compounds with T cruzi growth-1; actives 56% (n = 5,600); NIH/3T3 viability, CellTiter-Glo ATP luminescence, 90 h;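 active = mean loss of cell viability signal at or above a set limit, and enough replicates individually reaching it; inconclusive = meets only the mean limit or only the replicate share; inactive = meets neither condition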;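 note: 0% = median of neutral control wells and 100% = median of positive control wells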
# * = called active by the depositor; ? = inconclusive; . = no result given.
SMILES,T cruzi growth-1,Pf Dd2 growth,C diff growth,others
O=C(Cc1ccccn1)N1CCCCN2[C@H](CO)[C@@H](c3ccc(-c4ccccc4)cc3)[C@H]2C1,-14,24,-10,
CCCC#Cc1ccc([C@H]2[C@H](CO)N3CCCCN(C(=O)Cc4ccccn4)C[C@@H]23)cc1,49,-17,-11,
O=C(Cc1ccccc1)N1CCCCN2[C@@H](CO)[C@@H](c3ccc(C#CC4(O)CCCC4)cc3)[C@@H]2C1,94,-28,7,
CCCC#Cc1ccc([C@H]2[C@H]3CN(C(=O)Cc4ccccn4)CCCCN3[C@H]2CO)cc1,119*,-10,-1,T cruzi growth-2=90;T cruzi growth-3=41;3T3 cytotox=-3;3T3 cytotox 2=23
COc1ccc(C#Cc2ccc([C@@H]3[C@H]4CN(C(=O)Cc5ccccc5)CCCCN4[C@H]3CO)cc2)cc1,99*,-46,0,T cruzi growth-2=93;T cruzi growth-3=103*;3T3 cytotox=3;3T3 cytotox 2=105*
COc1ccc(C#Cc2ccc([C@H]3[C@@H](CO)N4CCCCN(C(=O)Cc5ccccc5)C[C@@H]34)cc2)cc1,87,-34,-1,
COC(=O)[C@H]1[C@H](CO)[C@H]2Cn3c(ccc(C4=CCCC4)c3=O)[C@@H]1N2S(=O)(=O)c1cn(C)cn1,16,3,-3,
O=C(Cc1ccncc1)N1CCCCN2[C@@H](CO)[C@@H](c3ccc(C#CC4(O)CCCC4)cc3)[C@@H]2C1,110*,-10,2,T cruzi growth-2=26;T cruzi growth-3=-14;3T3 cytotox=-17;3T3 cytotox 2=-9
O=C(Cc1ccccn1)N1CCCCN2[C@@H](CO)[C@H](c3ccc(-c4ccccc4)cc3)[C@@H]2C1,105*,-13,-8,T cruzi growth-2=?;T cruzi growth-3=75;3T3 cytotox=17;3T3 cytotox 2=23
O=C1CNC[C@@H]2[C@H](c3ccc(Br)cc3)[C@H](CO)N12,.,-49,11,
COc1ccc(C#Cc2ccc([C@@H]3[C@H](CO)N4CCCCN(C(=O)Cc5ccccc5)C[C@@H]34)cc2)cc1,112*,-77,9,T cruzi growth-2=101*;T cruzi growth-3=105*;3T3 cytotox=22;3T3 cytotox 2=106*
O=C(Cc1ccccn1)N1CCCCN2[C@H](CO)[C@H](c3ccc(-c4ccccc4)cc3)[C@H]2C1,41,-13,-11,
COC(=O)[C@@H]1[C@@H](CO)[C@@H]2Cn3c(ccc(-c4cccnc4)c3=O)[C@H]1N2S(=O)(=O)c1ccccc1C,66,.,4,
O=C(Cc1ccccn1)N1CCCCN2[C@H](C1)[C@H](c1ccc(-c3ccccc3)cc1)[C@@H]2CO,64,-39,-5,
O=C(Cc1ccccc1)N1CCCCN2[C@@H](CO)[C@H](c3ccc(C#CC4(O)CCCC4)cc3)[C@@H]2C1,109*,-28,-10,T cruzi growth-2=102*;T cruzi growth-3=28;3T3 cytotox=11;3T3 cytotox 2=33*
O=C(O)[C@H]1[C@H](CO)[C@H]2Cn3c(ccc(-c4ccncc4)c3=O)[C@@H]1N2S(=O)(=O)c1ccccc1F,-81,.,-3,
O=C(Cc1ccccn1)N1CCCCN2[C@H](CO)[C@@H](c3ccc(Br)cc3)[C@H]2C1,105*,19,-9,T cruzi growth-2=-3;T cruzi growth-3=-14;3T3 cytotox=4;3T3 cytotox 2=-1
C/C=C/c1ccc([C@@H]2[C@@H](CO)N3CCCCN(C(=O)Cc4cccnc4)C[C@H]23)cc1,52,16,-3,
COC(=O)[C@H]1[C@H](CO)[C@H]2Cn3c(ccc(-c4ccccc4)c3=O)[C@@H]1N2CCc1ccccc1,37,2,-5,
CN1c2ccc(Br)cc2[C@@H]2NCC[C@@H]2[C@@H]1CO,27,7,1,
O=C(Cc1cccnc1)N1CCCCN2[C@H](C1)[C@H](c1ccc(/C=C/c3ccccc3)cc1)[C@@H]2CO,94,-10,-6,
N#Cc1cccc(-c2ccc([C@@H]3[C@@H](CO)N4CCCCN(C(=O)Cc5ccccc5)C[C@H]34)cc2)c1,71,-15,7,

# Screening data: PubChem, Broad Institute
